# PubChem BioAssay AID1259343 (VanderVen Lab, College of Veterinary Medicine, Cornell …, 2017)
# Screen size: about 6,200 compounds; about 2,900 (47%) were called active. The set was probably picked from earlier hits. This is one part of the list. A number with no mark means an inactive call. No stated cut-off is given here; in the data, active means inhibition above about 50%; inactive means the rest.
# Assay: Mycobacterium tuberculosis growth inhibition, primary screen (AID 1259343)
# Details: inhibition: at 10 µM, stronger effect = higher value; outcome: 10 uM
row,SMILES,inhibition
1,COc1ccc(-n2nnc3c(SCc4cccc(Cl)c4)ncnc32)cc1,-33.7%
2,O=C(CSc1ncnc2c1nnn2Cc1ccccc1)OCc1ccccc1,-35.2%
3,O=C1C=C(Nc2ccc3ccccc3c2)CCC1,89.7% (active)
4,Cc1ccccc1-c1cnc(C(O)c2ccc(C(C)(C)C)cc2)[nH]1 (configuration not stated),49.1%
5,O=C(CN1CCN(S(=O)(=O)N2CCCCCC2)CC1)Nc1ccc2ccccc2c1,3.56%
6,O=C(Nc1ccc(OCC(F)(F)F)cc1)c1cnccn1,25.9%
7,Cc1cc(=O)[nH]c(-n2nc(-c3cccs3)cc2NC(=O)c2ccco2)n1,99.9% (active)
8,Oc1ccc2ccccc2c1C=NNC1=NCCC1,27.5%
9,COc1ccc(C(=O)NC(C)c2ccc(Cl)cc2Cl)cc1 (configuration not stated),55.6% (active)
10,CC(=NNC(=S)NC1CCCCC1)c1cccs1,-36.2%
11,O=C(Nc1ccc(C(F)(F)F)cc1Cl)c1cc([N+](=O)[O-])[nH]n1,102% (active)
12,Cc1ccc(NC(=O)CCn2nc3ccccn3c2=O)cc1F,57.8% (active)
13,COc1cccc(CC(=O)N2CCOC(COc3ccc(F)cc3)C2)c1 (configuration not stated),24%
14,S=c1[nH]nc(COc2ccccc2Cl)o1,-28.9%
15,Cc1ccc(CN(C)C(=O)c2cc(Br)c[nH]2)o1,44.1%
16,OC(c1cccc(F)c1)c1ncc(-c2ccc(Oc3ccccc3)cc2)[nH]1 (configuration not stated),89.6% (active)
17,COc1ccccc1Oc1cc(Cl)ncn1,53.5% (active)
18,Cc1cc(=O)[nH]c(-n2nc(C3CC3)cc2NC(=O)c2ccccc2Cl)n1,101% (active)
19,COC(=O)Nc1ccc(OCc2nc(C)c(C)s2)cc1,2.64%
20,Cc1ncc(CNC(=O)N2CCC(C(C)C)CC2)s1,-9.36%
21,CCc1ccc(C(O)c2ncc(-c3cccc(C(F)(F)F)c3)[nH]2)cc1 (configuration not stated),34%
22,Cc1csc2nc(CNc3cccc(C#Cc4cccs4)c3)cc(=O)n12,60.6% (active)

row,SMILES,inhibition
1,CC(C)(C)n1ncc(NCc2cccc3c2OCO3)c(Cl)c1=O,27.4%
2,O=C(NCC1CCCCO1)c1cc(COc2c(F)cccc2F)on1 (configuration not stated),65.1% (active)
3,C(=Nn1c(-c2ccccc2)csc1=NCc1ccccc1)c1cccnc1,28.2%
4,OC(c1cc(F)cc(Cl)c1)c1ncc(-c2ccc3ccccc3c2)[nH]1 (configuration not stated),73.4% (active)
5,Cc1cc(C)cc(Nc2nc(-c3ccc(F)cc3)cs2)c1,51.7% (active)
6,Cc1cc(NC(=O)C(C)C)n(-c2nc3c(c(=O)[nH]2)CCC3)n1,101% (active)
7,O=C(c1ccc(Oc2ccccc2)cc1)C1CCCN(C(=O)c2cnsn2)C1 (configuration not stated),64.4% (active)
8,CCOc1ccccc1-n1nnc(C(=O)Nc2ccc(C(C)=O)cc2)c1C,70% (active)
9,CCOc1cccc(-c2cnc(NC(C)=O)cn2)c1,23.7%
10,NC(Cc1ccc(Cl)cc1)c1csc(Nc2nccc(C(F)(F)F)n2)n1 (configuration not stated),63.1% (active)
11,CN(C)N=Nc1nc[nH]c1C(N)=O,70% (active)
12,COc1ccc(C=CC(=O)c2ccc3ccccc3c2)cc1,60.1% (active)
13,Nc1ccc2oc(-c3cncc(Br)c3)nc2c1,7.61%
14,Cc1ccc(C)c(S(=O)(=O)Nc2ccc(Cl)cc2F)c1,0.55%
15,CCN(Cc1ccccc1)C(=O)c1ccc(-c2ccccc2)nc1N1CCOCC1,20.4%
16,Cn1c(=NN=Cc2ccccc2C(F)(F)F)sc2ccccc21,-39.7%
17,CSc1nc2c(c(-c3ccc(O)cc3)c1C#N)CCC2,48.4%
18,COCCNC(=S)NN=Cc1cccs1,38.1%
19,Nc1ccc(C(=O)Oc2ccccc2)c(O)c1,98.9% (active)
20,CSc1ccc(C=CC(=O)c2ccc3c(c2)OCCO3)cc1,-10.1%
21,Cc1nc(SCC(=O)N2CCCCC2C)c2c3c(sc2n1)CCCC3 (configuration not stated),51.5% (active)
22,Cn1nnc2c(Nc3ccc(OC(F)F)cc3)ncnc21,72% (active)

row,SMILES,inhibition
1,Clc1c(CSc2nc3ccccc3s2)nc2ncccn12,77.3% (active)
2,O=C1C(=O)N(C2CCCC2)C(=O)N1CC1CCCCC1,-11.3%
3,OCc1sc(N2CCOCC2)nc1-c1ccccc1,89.7% (active)
4,Cc1cc(Cn2ccnc2-c2cc3ccc(F)cc3[nH]c2=O)on1,-7.89%
5,Nc1ccc2oc(CCc3ccccc3)nc2c1,33%
6,COc1ccc(/C=C/CN2CCCC(CO)(Cc3cccc(Cl)c3)C2)cc1 (configuration not stated),inactive
7,CCCC(=O)N1CCCC1C(=O)Nc1ccc(-c2ccccc2)nn1 (configuration not stated),-13%
8,CCC(C)(C)C1CCC(NC(=O)c2ccnc(C)n2)CC1 (configuration not stated),70.8% (active)
9,Cc1ccc(CN(C)Cc2nc(-c3ccc4c(c3)OCO4)no2)o1,90.8% (active)
10,CCOc1ccc(N2CC(C#N)=C3c4cc(OC)c(OC)cc4CCN3C2)cc1,94.9% (active)
11,Oc1cccc2ccc(/C=C/c3ccccc3OC(F)F)nc12,100% (active)
12,COC(=O)CNC(=O)c1ccc([N+](=O)[O-])o1,44.5%
13,CN(CC1CCCO1)S(=O)(=O)c1ccc(C(=O)Nc2ccc3sccc3c2)cc1 (configuration not stated),92% (active)
14,COc1cc2c(cc1O)C(SC)=NC(C)(C)C2,55.5% (active)
15,CCCNC(=O)C(C)NC(=O)c1ccc(Oc2ccc(F)cc2)cc1 (configuration not stated),62.5% (active)
16,C1=C(CCNc2nncc(-c3ccccc3)n2)CCCC1,61.1% (active)
17,CC(C)N1C(=O)c2ccccc2NS1(=O)=O,72.9% (active)
18,CSCCC(=O)N1CCC(C(=O)Nc2ccc(Oc3ccccc3F)cc2)CC1,76.3% (active)
19,COc1ccc(C)cc1C(=O)Nc1ccc(N2CCCCC2)nc1,2.05%
20,Cc1ccc(-c2nnc(-c3ccccc3N)[nH]c2=O)cc1C,49.2%
21,O=C(c1ccc(Oc2ccccc2)cc1)C1CCCN(C(=O)c2ccc3nccnc3c2)C1 (configuration not stated),56% (active)
22,CCOC(=O)N1CCN(C(=O)CSc2cc(-c3ccccc3)ncn2)CC1,93.6% (active)

row,SMILES,inhibition
1,O=C1c2cccc3cccc(c23)N1S(=O)(=O)c1ccc(Cl)cc1,-5.06%
2,Cc1nc(Cl)cc(NC(C)c2ccc(Cl)c(Cl)c2)n1 (configuration not stated),6.72%
3,CC(=NNC(=O)c1ccoc1C)c1ccc2c(c1)Nc1ccccc1S2,75.1% (active)
4,CCCSc1n[nH]c(=S)s1,-46%
5,CCCCNC(=O)CSc1nnc(-c2ccc(OCC)cc2)o1,81.2% (active)
6,CN(Cc1ccc(C(N)=O)cc1)Cc1ccccc1Br,17.4%
7,Cc1ccc(N=Cc2c(Nc3ccccc3)nc3c(C)cccn3c2=O)cc1,-12%
8,Clc1ccccc1C(c1ccccc1)(c1ccccc1)n1ccnc1,68.1% (active)
9,CSc1ccc(Cn2c(C)c(C(=O)NCc3cccc([N+](=O)[O-])c3)sc2=O)cc1,24.4%
10,CC(=NNC(N)=S)C1=CC(C)(C)CCC1,90.9% (active)
11,OCC1(Cc2ccccc2)CCCN(Cc2ccc(OC(F)(F)F)cc2)C1 (configuration not stated),20.7%
12,O=S(=O)(Nc1ccc(F)c(Cl)c1)c1ccc(Br)s1,24.5%
13,CC(C)(Oc1ccc(Cl)cc1)C(=O)NCc1ccoc1,24.1%
14,Clc1ccc2nc(SCCC3CCCCC3)[nH]c2c1,23.7%
15,FC1(F)Oc2ccc(NCc3nc(-c4ccsc4)no3)cc2O1,48.7%
16,CCOc1ccc(Nc2cncc(Cl)n2)cc1,72.5% (active)
17,CCN(C(=O)c1ccc2c(=O)n(CC)c(=O)[nH]c2c1)c1ccccc1C,-22.1%
18,CCN(CC)P(=S)(C=C1N(C)c2ccccc2C1(C)C)CC (configuration not stated),87.2% (active)
19,CN(Cc1ccc(Cl)cc1)Cc1cc2c(cc1O)CCC2,22.8%
20,Cc1ccc(NC2=C(Cl)C(=O)N(CC(C)C)C2=O)cc1,73.8% (active)
21,O=C(COc1ccc(F)cc1)N1CCOC(COCc2c(Cl)cccc2Cl)C1 (configuration not stated),34%
22,FC(F)(F)c1cccc(N2CCC(N=Cc3ccccn3)=N2)c1,93.2% (active)

row,SMILES,inhibition
1,CCN1C(=O)SC(Nc2ccc(OC)cc2)C1=O (configuration not stated),78.9% (active)
2,CCOC(=O)Cc1csc(NC(=O)c2csc(-c3cc4ccccc4[nH]3)n2)n1,65.7% (active)
3,COc1ccc(C=C2SC(=S)NC2=O)cc1F,86.7% (active)
4,NC(=O)c1ccc2nc(-c3ccc(Oc4ccc(Cl)cc4)cc3)[nH]c2c1,64.4% (active)
5,COc1ccc(C(=O)N2CCCC(C(=O)c3ccc(-c4ccccc4)c(F)c3)C2)o1 (configuration not stated),inactive
6,c1ccc(C(Cn2cncn2)NCc2cccs2)cc1 (configuration not stated),-11.6%
7,Cc1cc(NC(=O)CSc2nc3ccccc3c(=O)n2C2CCCC(C)C2C)on1 (configuration not stated),9.06%
8,Cc1cc(Br)ccc1NC(=O)c1ccc([N+](=O)[O-])o1,38.1%
9,CC(Nc1nc(-c2cccs2)nc2ccccc12)C1CCCO1 (configuration not stated),-41.2%
10,Cc1coc2c1C(=O)C(=O)c1c-2ccc2c1CCCC2(C)C,58.8% (active)
11,O=C1NC(=O)C(=Cc2cc(Br)c(Sc3ccc(Cl)cc3)o2)S1,85.2% (active)
12,CC(C)c1cc(C(=O)N2CCCC(C(=O)c3ccc4ccccc4c3)C2)on1 (configuration not stated),15.6%
13,CCOC(=O)c1ccc(C#Cc2ccc3c(c2)C(C)(C)CCS3)nc1,87.4% (active)
14,Cc1cnc(C(=O)NC(C)c2ccccc2OC(C)C)cn1 (configuration not stated),-5.8%
15,CC(=NNc1nc2ccccc2[nH]1)c1ccc(C)o1,84.2% (active)
16,CC1N(C)c2ccc(C=C(C#N)C#N)cc2C1(C)C (configuration not stated),-15.1%
17,CCc1ccc(C(O)c2ncc(-c3cccc(C)c3)[nH]2)cc1 (configuration not stated),56.7% (active)
18,c1ccc(Cc2nc(CCOc3ccccc3)n[nH]2)cc1,36.5%
19,CN(c1cccc(O)c1)S(=O)(=O)c1ccc2c(c1)OCCCO2,52.4% (active)
